# Screens deposited in PubChem BioAssay by National Center for Advancing Translational Sciences (NCATS).
# POLB inh = blocks human DNA polymerase beta activity; P06746; Pol beta primer extension/strand displacement, fluorescence kinetic; Potency, µM (titrated, usually from 114 µM), usual class: inhibitors; actives 1.3% (n = 340,000)
#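 Values derive from four-parameter Hill fits of normalized kinetic data: reads at 0 and 10 min following addition of 50 nM substrate to 10 nM Pol beta preincubated 15 min with compound.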
# Pol kappa inh-1 = DNA polymerase kappa (human) inhibition; Q9UBT6; purified Pol kappa, fluorescent DNA synthesis assay, 10 min; Potency, µM (top dose mostly 107 µM), usual class: inhibitors; actives 0.53% (n = 400,000); AID 588579
# Target sequence (Q9UBT6 whole entry, looked up): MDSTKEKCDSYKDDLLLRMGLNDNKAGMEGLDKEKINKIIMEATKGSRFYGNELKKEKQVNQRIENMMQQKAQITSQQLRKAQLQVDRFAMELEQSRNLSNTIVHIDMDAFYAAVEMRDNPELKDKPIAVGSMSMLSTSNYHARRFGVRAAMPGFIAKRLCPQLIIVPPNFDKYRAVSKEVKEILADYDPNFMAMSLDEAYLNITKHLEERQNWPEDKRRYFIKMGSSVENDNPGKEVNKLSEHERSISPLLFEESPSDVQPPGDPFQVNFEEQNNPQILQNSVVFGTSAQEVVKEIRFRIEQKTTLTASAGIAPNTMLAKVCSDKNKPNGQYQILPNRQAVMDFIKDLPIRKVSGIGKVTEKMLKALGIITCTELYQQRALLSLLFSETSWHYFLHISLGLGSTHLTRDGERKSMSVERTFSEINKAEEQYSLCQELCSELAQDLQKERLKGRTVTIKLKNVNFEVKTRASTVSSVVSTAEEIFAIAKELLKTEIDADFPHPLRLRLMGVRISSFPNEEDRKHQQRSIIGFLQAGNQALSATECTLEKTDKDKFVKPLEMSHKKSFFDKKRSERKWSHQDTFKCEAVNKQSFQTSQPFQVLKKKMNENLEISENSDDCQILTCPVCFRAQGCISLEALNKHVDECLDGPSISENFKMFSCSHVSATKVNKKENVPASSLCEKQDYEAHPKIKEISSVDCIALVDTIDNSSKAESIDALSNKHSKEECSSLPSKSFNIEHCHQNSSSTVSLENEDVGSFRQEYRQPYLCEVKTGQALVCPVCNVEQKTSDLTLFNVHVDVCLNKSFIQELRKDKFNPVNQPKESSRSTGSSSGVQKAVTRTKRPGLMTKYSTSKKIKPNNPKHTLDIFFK
#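 Readout: fluorescence, taken kinetically at 0 and 10 min. Conditions: 10 nM Pol kappa, 15 min RT compound preincubation, 50 nM substrate final. Controls: enzyme-free buffer wells.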
# Pol eta inh-1 = inhibitors of human DNA polymerase eta | recombinant Pol eta, fluorescent DNA replication assay | Potency, µM (titrated, usually from 114 µM), actives largely listed as inhibitors | actives 1.2% (n = 390,000) | AID 588591
#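 Pol eta at 10 nM preincubated with compounds 15 min at room temperature; reaction started with fluorescent substrate (50 nM final) and read kinetically at 0 and 10 min.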
# Pol iota inh = DNA polymerase iota (human) inhibition; Q9UNA4; Pol iota fluorescent replication assay, 10 min; Potency, µM (titrated, usually from 115 µM), actives largely listed as inhibitors; actives 1% (n = 390,000)
#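 Fluorescent replication assay read twice, at 0 min and 10 min after adding 50 nM (final) substrate. Enzyme (10 nM) and compounds were first incubated 15 min at room temperature; enzyme-free buffer wells were negative controls.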
# WRN helicase inh-1 = blocks human WRN helicase; Potency, µM (series often up to 114 µM), actives largely listed as inhibitors; AID 651768; actives 0.46% (n = 360,000); WRN helicase unwinding, fluorescent forked duplex, kinetic; note: nearly all actives have a fitted effect of over 55% in size
#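 Kinetic fluorescence helicase assay: unwinding of a quenched forked DNA duplex (100 nM final) with 2 mM ATP final raises red fluorescence (525/598 nm). Compounds sat 15 min at room temperature with 20 nM WRN beforehand.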
# FEN1 inh-1 = blocks human flap endonuclease 1. Recombinant FEN1 flap cleavage, fluorescence, 15 min. Potency, µM (highest dose often 114 µM), most hits filed as inhibitors. P39748. AID 588795. actives 0.35% (n = 390,000); note: nearly all actives have a fitted effect of over 65% in size
#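 Reaction started by adding substrate (50 nM final) to 10 nM enzyme after 15 min room-temperature compound preincubation. Reads at 0 and 15 min, with data normalized and fitted to a four-parameter Hill equation.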
# PGK validate = TbPGK inhibition, hit validation; actives 79% (n = 500); Potency, µM (doses to about 57.5 µM), actives largely listed as inhibitors; shares compounds with Pol kappa inh-1; TbPGK coupled GAPDH assay, Kinase-Glo luminescence; note: nearly all actives have a fitted effect of over 65% in size
# POLI cherry-pick = Human Pol iota inhibitor confirmatory assay. shares compounds with Pol kappa inh-1. Pol iota primer extension, TAMRA/BHQ fluorescence. Potency, µM, usual class: inhibitors. actives 77% (n = 1,500)
# Pol kappa inh-2 = Pol kappa (human) inhibition, cherry-pick confirmation. shares compounds with Pol eta inh-1. purified Pol-kappa, fluorescent strand-displacement substrate. Potency, µM, actives largely listed as inhibitors. actives 76% (n = 920)
# Pol eta inh-2 = confirmation of human DNA polymerase eta inhibitors. shares compounds with Pol eta inh-1. Pol eta primer extension, TAMRA/BHQ fluorescence, 10 min. Potency, µM, hits mostly inhibitors. actives 64% (n = 2,600). AID 720502
# FEN1 inh-2 = FEN1 inhibition, cherry-pick retest; AID 720498; shares compounds with FEN1 inh-1; FEN1 flap cleavage, TAMRA/BHQ2 fluorogenic DNA substrate; actives 79% (n = 880); Potency, µM, most hits filed as inhibitors; note: nearly all actives have a fitted effect of over 60% in size
# WRN helicase inh-2 = confirmation of human WRN helicase inhibitors | Potency, µM (titrated, usually from 57.1 µM), hits mostly inhibitors | actives 63% (n = 610) | shares compounds with WRN helicase inh-1 | WRN helicase DNA unwinding, fluorescence kinetic; note: nearly all actives have a fitted effect of over 65% in size
# TO displacement = binds DNA, flagged in WRN inhibitor counterscreen | shares compounds with WRN helicase inh-1 | thiazole orange DNA binding displacement, fluorescence | Potency, µM (top dose mostly 57.1 µM), most hits filed as inhibitors | actives 10% (n = 610) | AID 720499;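 note: drop in dye fluorescence marks compound binding to DNA; nearly all actives have a fitted effect of over 60% in size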
# BLM helicase inh = counter-screen for WRN helicase inhibitors: human BLM helicase inhibition; shares compounds with WRN helicase inh-1; Potency, µM (doses to about 57.1 µM), actives largely listed as inhibitors; actives 60% (n = 610); Recombinant BLM helicase DNA unwinding, red fluorescence; note: nearly all actives have a fitted effect of over 60% in size
# Hits are given with their value; i = inactive; ? = inconclusive; nt = no result given; [ ] = remark or other dose. An excerpt weighted towards active compounds, which were near 2.4% of everything screened. Calls come from the whole dose curve; as a rule, active = well fitted curve in the direction sought with a large enough effect; inconclusive = small, poorly fitted or top-dose-only effect, or another doubt; inactive = no such curve, though single readings can be large; an effect the other way counts as inactive or inconclusive.
SMILES,POLB inh,Pol kappa inh-1,Pol eta inh-1,Pol iota inh,WRN helicase inh-1,FEN1 inh-1,POLI cherry-pick,Pol kappa inh-2,Pol eta inh-2,FEN1 inh-2,WRN helicase inh-2,TO displacement,BLM helicase inh,others
O=C(O)c1cccc(-c2ccc(/C=c3/sc4nc5ccccc5n4c3=O)o2)c1,4µM,22µM,3.2µM,?,40µM,13µM,3.8,nt,5.4,76,4.8µM,?,1.9µM,
CC(C)(C)C1CCc2oc3ccc(NS(=O)(=O)c4ccc(C(=O)O)cc4)cc3c2C1 (stereo not drawn),?,?,?,?,nt,i,nt,?,nt,nt,nt,nt,nt,
Oc1ccc(-c2cn3c(n2)SCC3)cc1O,1.3µM,7.1µM,2.8µM,2.5µM,4.7µM,?,9.5,nt,3.4,nt,?,i,17µM,
O=C(O)c1nc(NCc2ccccc2)ncc1Cl,i,i,i,i,i,i,nt,nt,nt,nt,nt,nt,nt,
CCCN1CNc2c(c(=O)[nH]c(=S)n2CCc2ccc(Cl)cc2)C1,nt,i,nt,i,nt,i,nt,nt,nt,nt,nt,nt,nt,
O=C1NC2c3c(Cl)sc(Cl)c3C(=O)C2O1 (stereo not drawn),nt,?,3.2µM,25µM,2.4µM,?,4.2,2.7,6,?,15µM,i,1.4µM,
O=C(O)COc1ccc(/C=N/NC(=O)c2ccc(-c3csc(Nc4ccc(Cl)cc4)n3)cc2)cc1,?,7.9µM,2.5µM,2.8µM,13µM,?,3,nt,11,30,4.3µM,5.4µM,0.86µM,
CCc1nnc(NC(=O)c2cc(-c3ccc(C)o3)nc3ccccc23)s1,nt,i,i,i,?,i,nt,nt,nt,nt,?,i,i,
NS(=O)(=O)c1ccc(CCNC(=O)c2ccc3nccnc3c2)cc1,nt,31.6µM,3.16µM,20µM,31.6µM,?,16.8,4.23,12,?,17.1µM,?,7.64µM,
COC(=O)c1ccc(N2NC(=O)/C(=C/c3ccc(-c4ccc(Cl)c(C(=O)O)c4)o3)C2=O)cc1,22µM,28µM,3.2µM,8.9µM,35µM,?,27,4.7,7.6,nt,17µM,?,22µM,
C#CCNC(=O)C1=C[C@@H](c2ccccc2)C[C@@H](OCc2ccc(CO)cc2)O1,i,i,i,i,i,i,nt,nt,nt,nt,nt,nt,nt,
COC(=O)c1ccccc1NC(=O)c1nc(-c2ccc(Cl)cc2)n2c1CCCCC2,i,i,i,i,nt,i,nt,nt,nt,nt,nt,nt,nt,
COc1cc2c(cc1NC(=O)CSc1nc3ccccc3[nH]1)oc1ccccc12,i,?,50µM,45µM,?,i,42,nt,43,nt,i,i,?,
CCOC(=O)C(C)N1C(=O)S/C(=C\c2ccc(-c3ccccc3C(=O)O)o2)C1=O (stereo not drawn),22µM,i,3.2µM,?,25µM,32µM,17,3,17,nt,15µM,i,22µM,
CCCCCCOC(=O)C1(O)CC2OC1(C)n1c3ccccc3c3c4c(c5c6ccccc6n2c5c31)C(=O)NC4 (stereo not drawn),nt,i[19.4 µM],nt,nt,nt,nt,nt,nt,nt,nt,nt,nt,nt,
CC(OC(=O)/C(C#N)=C/c1ccc(N(C)C)cc1)C(=O)N(C)Cc1ccccc1 (stereo not drawn),i,?,50µM,89µM,45µM,?,27,nt,24,76,24µM,i,22µM,
COc1cccc2c1C(=O)c1c(O)c3c(c(O)c1C2=O)CC(O)(C(C)=O)CC3OC1CC(O)C(O)C(C)O1 (stereo not drawn),nt,?,25µM,45µM,3µM,28µM,24,75,34,85,22µM,i,22µM,
Cc1ccc(C)c(NC(=O)CN(C)C(=O)c2cccc(-n3cccc3)c2)c1,nt,40µM,5µM,8.9µM,50µM,i,17,nt,27,nt,22µM,i,11µM,
O=c1cc(N2CCNCC2)nc2sc(-c3ccncc3)nn12,nt,nt,nt,nt,nt,nt,27,nt,76,nt,6.1µM,6.8µM,1.2µM,
Oc1ccc(C2=Nn3c(nnc3-c3ccco3)SC2)cc1O,4µM,20µM,3.2µM,2.2µM,11µM,50µM,27,nt,19,43,15µM,i,17µM,PGK validate=5.8µM
Cc1csc(NC(=O)CSc2nc(C(C)C)nc3ccccc23)n1,i,i,i,i,i,i,nt,nt,nt,nt,nt,nt,nt,
COC/C=C/C1=CC2=CC(=O)C(C)(OC(=O)c3cnc4ccccc4n3)C(=O)C2=CN1C1CCCCC1 (stereo not drawn),i,nt,nt,nt,nt,nt,nt,nt,nt,nt,nt,nt,nt,
O=C(O)c1ccc2nc(-c3ccco3)c(-c3ccco3)nc2c1,3.5µM,22µM,3.5µM,?,?,35µM,4.7,nt,3.8,15,4.3µM,3.8µM,12µM,
O=C(O)c1cccc(-n2cccc2/C=C2/NC(=O)N(c3ccc(Cl)cc3)C2=O)c1,0.35µM,1.6µM,0.71µM,?,3.2µM,20µM,0.75,nt,1.3,21,1.4µM,?,0.17µM,PGK validate=0.26µM
O=C(CCCCn1c(=O)c2ccccc2n(Cc2cccc(F)c2)c1=O)NCc1ccc2c(c1)OCO2,i,i,i,i,nt,i,nt,nt,nt,nt,nt,nt,nt,
CC(C)c1ccc(N2C(=O)/C(=C/N(C)C)SC2=S)cc1,?,?,?,7.9µM,20µM,32µM,4.2,30,3,30,12µM,i,14µM,
CNC(=S)N/N=C/c1ccc(-c2cccc(C(=O)O)c2)o1,i,i,i,i,i,i,nt,nt,nt,nt,nt,nt,nt,
O=C(Nc1cc(SCC(O)CO)cc([N+](=O)[O-])c1)c1ccc(-n2cnnn2)cc1 (stereo not drawn),?,i,i,?,?,i,nt,nt,nt,nt,?,i,?,
